Bioassay records as filed in PubChem.
Shown is part of a subset that was picked to be rich in hits.
Menin-MLL TR inh – displaces Texas Red mutant MLL peptide from human menin; Menin + Texas Red MLL mutant peptide, fluorescence polarization; Potency, µM (doses to about 61.6 µM), for the others: top-dose FP activity change, negative = inhibition, usual class: inhibitors; 270,000 tested, 0.23% active; AID 1768; active = well fitted inhibition curve with a large enough effect in the polarisation, with a control signal flat, not every such curve was filed as active; inconclusive = small, poorly fitted or top-dose-only effect, or effect the other way, or a change in a side signal; inactive = no such curve, though single readings can be large or run the other way; the % refers to the polarisation; also: potency is read from the fitted curve at half-maximal effect; % of control where 0% means no effect
Lamin A splicing – LMNA splicing modulation | HeLa LMNA splicing GFP/RFP minigene ratio, 48 h | Potency, µM (highest dose often 46.1 µM), inactives show top-dose ratio change, negative = inhibition, hits mostly inhibitors | 200,000 tested, 0.01% active; active = well fitted inhibition curve with a large enough effect in the signal ratio, with a control signal flat, not every such curve was filed as active; inconclusive = small, poorly fitted or top-dose-only effect, or effect the other way, or a change in a side signal; the % refers to the signal ratio; also: potency is read from the fitted curve at half-maximal effect; % is scaled to controls: 0 for no effect and ±100 for the full control effect
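S3 HeLa stable clones carrying a lamin A-EGFP splicing minigene plus DsRed2 were seeded at 600 cells/well in Opti-MEM with 2% FBS, pin-dosed and incubated 48 h at 37°C. Acumen cytometry (488 nm) gave the GFP/RFP total-intensity ratio.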
Menin-MLL FL inh – displaces fluorescein MLL peptide from human menin. Fluorescence polarization, fluorescein-MLL peptide displacement from menin. FP activity change, % at 61.4 µM. 290,000 tested, under 10 active; active = well fitted curve in the direction sought with a large enough effect in the polarisation, not every such curve was filed as active; inconclusive = small, poorly fitted or top-dose-only effect, or effect the other way, or a change in a side signal; inactive = no such curve, though single readings can be large or run the other way; the % refers to the polarisation; also: % of control where 0% means no effect
CBFb RUNX1 block – inhibitors of human CBF-beta and RUNX1 interaction; Q01196+Q13951; AlphaScreen CBFb-His/RUNX1-biotin binding, biochemical; Potency, µM (top dose mostly 59.8 µM), for the others: at the top dose activity, negative = inhibition, actives largely listed as inhibitors; 230,000 tested, under 10 active; AID 1477; active = well fitted curve in the direction sought with a large enough effect; inconclusive = small, poorly fitted or top-dose-only effect, or effect the other way, or another doubt; inactive = no such curve, though single readings can be large or run the other way; also: % of control where 0% means no effect
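Interaction loss through any mechanism counts as activity. Pre-formed complex of His-CBF-beta and biotin-RUNX1 (30 nM apiece) is incubated with compound 15 min, then with 50 ng nickel and 50 ng streptavidin beads for 90 min before AlphaScreen detection.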
CXXC DNA block – MLL CXXC-DNA interaction inhibition | Q03164 | MLL-CXXC / FITC-HOXA9 DNA fluorescence polarization | Potency, µM (top dose mostly 115 µM), inactives show at the highest dose activity change, negative = inhibition, usual class: inhibitors | 290,000 tested, 0.037% active | AID 2662; active = well fitted inhibition curve with a large enough effect in the polarisation, with a control signal flat, not every such curve was filed as active; inconclusive = small, poorly fitted or top-dose-only effect, or effect the other way, or a change in a side signal; inactive = no such curve, though single readings can be large or run the other way; the % refers to the polarisation; also: potency is read from the fitted curve at half-maximal effect
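Purified MLL-CXXC (added from a 7 uM solution) was preincubated 5 min at ambient with pinned compounds in 50 mM Tris-HCl pH 7.5, 50 mM NaCl, 1 mM DTT, 0.05% BSA. Fluorescein-labeled HOX-A9 DNA (50 nM solution) followed, 30 min, then polarization read.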
* hit, by the source's call; ? = inconclusive; . = no result shown; ! = not confirmed by another sample; [ ] = dose if it differs, or a comment.

SMILES | Menin-MLL TR inh | Lamin A splicing | Menin-MLL FL inh | CBFb RUNX1 block | CXXC DNA block
COc1ccc(NCc2cc(=O)[nH]c3ccccc23)cc1 | 40µM* | . | -21 | . | 21%
O=[N+]([O-])c1ccc(CSc2ncnc3c2ncn3C2OC(CO)C(O)C2O)cc1 (configuration not stated) | . | . | . | 11% | .
CCOP(=O)(OCC)c1nc(-c2ccccc2)oc1N1CCCCC1 | 32µM* | . | 4 | . | 7%
O=c1[nH]ncc2ccccc12 | . | . | . | 3%[21.7 µM] | .
CCCC(=O)NCCc1c(I)[nH]c2ccc(OC)cc12 | . | . | . | 5% | .
CCCCNc1c(C(=O)OCC)c(C)nc2c1cnn2CC | 40µM*! | ? | 9 | 26% | 7%
COc1ccccc1-c1cc(C(=O)Nc2ccc(F)cc2F)no1 | 11µM* | 11% | 5 | -5% | -10%
CCOc1ccc2noc3c2c1C(=O)c1ccccc1-3 | 8.9µM* | -10% | ? | -21% | ?
Oc1ccc(/C=C/c2ccc3ccccc3n2)cc1 | ? | 13µM* | 22 | 29% | 5%
CC1=CC(=O)c2c(O)ccc(O)c2C1=O | ? | . | ? | . | 32µM*
CN(C)c1nc(NC2CCC(NC(=O)c3ccc(F)c(F)c3)CC2)nc2ccccc12 (configuration not stated) | -12% | . | -1 | -4% | .
Cc1cn(C2OC(COC(=O)c3ccccc3)C(OC(=O)c3ccccc3)C2OC(=O)c2ccccc2)c(=O)[nH]c1=O (configuration not stated) | -6% | -7% | 1 | -2% | -10%
CCCCN(CC)CCNC(=O)c1cc2c(-c3ccc(Cl)cc3)nn(C)c2s1 | 18µM* | . | 1 | . | -1%
CC(C)CCC[C@@H](C)[C@H]1CC[C@H]2[C@@H]3CC=C4CC(O)CC[C@]4(C)[C@H]3CC[C@]12C (some centres not stated) | -3% | . | -1 | -7% | .
CC1OC2(C)OC(=N)C1(C#N)C(C#N)(C#N)C2c1ccccc1 (configuration not stated) | -2% | 2% | 3 | 5% | -7%
C/C=C1\COC(C(=O)NC)(C(F)(F)F)C=C1C=C1CCCCC1 (configuration not stated) | 1% | . | -2 | 10% | .
COC(=O)COc1ccc(NC(=O)Cn2nc(-c3ccccc3)c3ccccc3c2=O)cc1 | -12% | . | -1 | 2% | 5%
COc1ccc(CCNC(=O)c2cn(C)c3ccc(S(=O)(=O)N4CCOCC4)cc3c2=O)cc1OC | . | . | . | . | -15%
CCOC(=O)N1CCN(c2ccc(Cl)cc2)CC1 | -12% | 5% | 2 | 3% | 5%
COc1ccc(NS(=O)(=O)c2cccs2)cn1 | 6% | . | -9 | 14% | -3%
CCOc1ccc2nc3cc(N)ccc3c(N)c2c1 | ? | ? | ? | -13% | -29%
CCOC(=O)N1CCN(c2ccc(O)cc2)CC1 | -4% | 13µM* | -7 | -3% | 6%
CC(=O)Nc1ccc(S(=O)(=O)NC2=C(N3CCN(c4ccc(F)cc4)CC3)C(=O)c3ccccc3C2=O)cc1 | . | 11µM* | 1 | ? | 6%
NC(=O)SCC(=O)Nc1cccc(Cl)c1 | 22µM* | 15% | 10 | 7% | 12%
CCOc1ccccc1-c1nnc2n1N=C(c1cccc(OC)c1)CS2 | ? | . | -10 | 5% | .
SMILES | Menin-MLL TR inh | Lamin A splicing | Menin-MLL FL inh | CBFb RUNX1 block | CXXC DNA block
COc1cc(NCc2ccc3nc(N)nc(N)c3c2C)cc(OC)c1OC | 25µM*! | . | 0 | ? | 12%
O=C(O[C@H]1CN2CCC1CC2)N1CCc2ccccc2[C@@H]1c1ccccc1 | -6% | . | -2 | . | -7%
COc1ccc(/C=C2/C(=O)ON=C2C)cc1Br | -2% | . | 0 | . | -2%
COc1ccc(/C=N/Nc2cc(C)nc3ccc(OC)cc23)c(OC)c1 | 13µM* | . | -10 | . | ?
CN1CCc2c(sc3c2C(=O)NC(c2cccs2)N3)C1 (configuration not stated) | 28µM* | -4% | ? | -9% | 20%
CCC1Cc2cc(O)ccc2C2=C1c1ccc(O)cc1CC2CC (configuration not stated) | ? | . | -1 | -8% | .
CCn1cc(C(=O)NCCc2ccc(OC)c(OC)c2)c(=O)c2cc(S(=O)(=O)N3CCOCC3)ccc21 | 16µM* | . | 0 | . | 8%
CCCSS/C(CCO)=C(/C)N(C=O)Cc1cnc(C)nc1N | 7% | . | 3 | . | -1%
CCOc1ccccc1-n1nnnc1SCC(=O)Nc1cc2oc3ccccc3c2cc1OC | 10µM* | 5% | 6 | 6% | 33%
CCn1c(CSc2nnc3ccccn23)nc2cc(C(=O)O)ccc21 | ? | -1% | ? | 1% | ?
O=C(O)c1cc(N=Nc2ccc(O)c(C(=O)O)c2)ccc1O | 40µM* | . | -7 | . | -9%
COc1cc2c3nnc(-c4ccccc4)c-3cn(Cc3ccccc3F)c2cc1OC | 13µM* | -8%[46 µM] | ? | 5% | 6%
COc1cc(/C=C2\CC(C(C)(C)C)C/C(=C\c3cc(OC)c(OC)c(OC)c3)C2=O)cc(OC)c1OC (configuration not stated) | 7.9µM* | . | -16 | . | ?
O=C(Nc1nc2c(s1)CN(Cc1ccccc1)CC2)c1cccc(S(=O)(=O)N2CCc3ccccc32)c1 | 7.1µM* | 11% | ? | 6% | ?
O=C(O)CCCNc1cc(N2CCN(C(=O)c3ccco3)CC2)c2noc3c2c1C(=O)c1ccccc1-3 | 16µM* | . | ? | . | ?
NC(C(=O)O)(c1ccc(P(=O)(O)O)cc1)C1CC1 (configuration not stated) | . | . | . | 19% | .
CCCNC(=O)Cn1c(=O)/c(=C\c2ccc(-c3cccc([N+](=O)[O-])c3)o2)s/c1=C\C(=O)C(C)(C)C | ? | -7% | -3 | -2% | -8%
Nc1nnc(SCC(=O)c2ccccc2)s1 | -1% | 9% | -2 | 3% | 2%
Cc1noc(C)c1-c1ccc2ncnc(NC3CCCc4ccccc43)c2c1 (configuration not stated) | -19% | . | -7 | 2% | .
